Hit rate of the full screen: of about 360,000 compounds, about 25,000 (6.9%) were called active. Another 9% or so got no clear call; they are omitted. Only a selection was taken, and actives are over-represented in it overall. A number with no mark means an inactive call. Calls follow the shape of the dose curve; as a rule, active = well fitted inhibition curve with a large enough effect; inconclusive = small, poorly fitted or top-dose-only effect; inactive = flat fitted curve, though single readings scatter.
target: Luciferin 4-monooxygenase (Photinus pyralis) (UniProt P08659); test: qHTS profiling assay for firefly luciferase inhibitor/activator using purifed enzyme and Km concentrations of substrates (counterscreen for miR-21 project); details: purified FLuc, luminescence inhibition; series mostly up to 57.5 µM; activity change, negative = inhibition: at the top concentration; also: nearly all actives have a fitted effect of over 55% in size;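 as to activity change, negative = inhibition: plate controls were vehicle for no effect and reference inhibitor for full effect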
Sequence (P08659 whole entry, looked up): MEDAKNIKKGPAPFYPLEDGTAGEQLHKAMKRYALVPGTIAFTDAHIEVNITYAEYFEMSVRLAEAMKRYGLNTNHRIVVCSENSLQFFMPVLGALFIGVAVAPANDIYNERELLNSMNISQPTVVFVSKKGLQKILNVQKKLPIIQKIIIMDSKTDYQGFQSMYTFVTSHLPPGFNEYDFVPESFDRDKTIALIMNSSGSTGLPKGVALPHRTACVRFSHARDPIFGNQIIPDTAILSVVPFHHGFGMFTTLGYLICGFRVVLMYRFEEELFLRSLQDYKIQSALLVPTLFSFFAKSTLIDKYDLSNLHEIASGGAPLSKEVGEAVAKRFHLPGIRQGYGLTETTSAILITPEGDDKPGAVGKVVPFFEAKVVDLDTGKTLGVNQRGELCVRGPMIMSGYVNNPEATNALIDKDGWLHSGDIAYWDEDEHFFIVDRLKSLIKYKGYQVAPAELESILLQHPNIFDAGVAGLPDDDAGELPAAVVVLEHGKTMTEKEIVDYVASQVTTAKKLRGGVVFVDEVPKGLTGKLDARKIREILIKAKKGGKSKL
In short: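 Biochemical qHTS of compounds, final roughly 60 µM downward over six points, against 10 nM purified firefly luciferase using Km concentrations of substrates (10 uM D-luciferin, 10 uM ATP) in Tris acetate pH 7.5 buffer; luminescence output.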
Potency is read from the fitted curve at half-maximal effect.

| SMILES | activity change, negative = inhibition [%] | Potency |
| --- | --- | --- |
| CCOC(=O)c1c(C)[nH]c(C(=O)NCCN2CCOCC2)c1C | -1.59 |  |
| Cc1cc(/C=C(/C#N)C(=O)Nc2ccc(Cl)cc2)c(C)n1-c1cccnc1 | -4.13 |  |
| Nc1c(N(Cc2ccco2)C(=O)c2cccc(F)c2)c(=O)[nH]c(=O)n1Cc1ccccc1 | 2.26 |  |
| COc1ccc(C)cc1N(C)C(=O)c1c(C)oc2ncnc(N3CCOCC3)c12 | -3.5 |  |
| Cc1ccsc1-c1cc(C(=O)O)c2c(ccc3ccccc32)n1 |  | 5.36 µM (active) |
| O=C(NC1CCCCC1)c1ccc2c(c1)N(Cc1ccc(Cl)cc1)C(=O)c1ccccc1S2=O (centres undefined) | 3.17 |  |
| O=C(NCc1cccs1)C1CCN(S(=O)(=O)c2ccc(Cl)cc2)CC1 | 1.13 |  |
| NC(=O)Cc1ccc2sc(-c3ccccc3)nc2c1 |  | 5.36 µM (active) |
| CCN1CCCC1CNC(=O)c1cc2cc(OC)c(OC)cc2[nH]1 (centres undefined) | 0.324 |  |
| Cc1oc(-c2ccccc2F)nc1CN1CCC(C(=O)NCCc2ccc(Cl)cc2)CC1 | -14.6 |  |
| Cc1nn(C(=O)c2c(F)cccc2F)c(C)c1S(=O)(=O)N1CCOCC1 | -0.398 |  |
| Cn1c(C(=O)Nc2cccc(C(F)(F)F)c2)cc2c(=O)n3ccccc3nc21 | -8.11 |  |
| Cc1cccc(C)c1NC(=O)COC(=O)c1ccccc1O | -0.453 |  |
| CCN(CC)C(=O)c1sc2nc(-c3ccccc3)ccc2c1N |  | 5.36 µM (active) |
| CCOC(=O)C(Cc1ccccc1)NC(=O)CCC(=O)c1ccc(OC)cc1 (centres undefined) | 5.51 |  |
| COc1ccc(-n2nc(C(=O)NCC(=O)Nc3cccc(C)n3)c3ccccc3c2=O)cc1 | 2.32 |  |
| CC(C)(C)c1cc(=O)n2c(nc3ccccc32)[nH]1 |  | 21.3 µM (active) |
| CCc1ccc(NC(=O)N2CCc3ccccc3C2)cc1 |  | 12 µM (active) |
| CCOc1ccc2c(c1)cc(CN(C(=O)CC)C1CCCCC1)c1nnnn12 | 1.41 |  |
| CC(C)(C)C(=O)Nc1ccc(C(=O)N/N=C/c2ccccc2OC(=O)c2ccc(Cl)cc2Cl)cc1 | -12 |  |
| COc1ccc(CCNC(=O)c2c3c(nc4ccccc24)C(=O)N(C2CCCCC2)C3)cc1OC | -2.5 |  |
| CC(=O)N/N=C(\C)c1ccc(Br)cc1Br | 1.38 |  |
| CCC(=O)N1CCc2cc(S(=O)(=O)NC(CC(C)C)C(=O)NCCc3cccc(C)c3)ccc21 (centres undefined) | -0.621 |  |
| O=C(COc1ccccc1O)NC1CCCC1 | -1.18 |  |
| O=C(CNS(=O)(=O)c1ccc2c(c1)OCCCO2)N1CCN(c2ccc(F)cc2)CC1 | 6.66 |  |
| COc1cc(CN2CCC(C(N)=O)CC2)ccc1OCc1ccccc1 |  | 10.7 µM (active) |
| Cc1ccc(C)c(N2CCN(C(=O)C3CCC(CNS(=O)(=O)c4cccs4)CC3)CC2)c1 (centres undefined) | 1.58 |  |

| SMILES | activity change, negative = inhibition [%] | Potency |
| --- | --- | --- |
| O=C(OCc1cc(=O)n2nc(C3CC3)sc2n1)c1ccccc1Cl |  | 16.9 µM (active) |
| CCOc1ccccc1CNC(=O)c1cnc2c(-c3ccc(OCC)c(OCC)c3)c(C)nn2c1C | -1.62 |  |
| CC(C)C12CN3CC(C(C)C)(CN(C1)C3c1ccc(OCc3ccccc3)cc1)C2=O (centres undefined) | -0.194 |  |
| Cc1cnc(NC(=O)CSc2nnc(-c3ccccc3)n2Cc2ccccc2)s1 | -0.828 |  |
| Cc1cc(OCC(=O)Nc2ncn[nH]2)c(C)c(C)c1Br | -0.153 |  |
| Cc1cc(Oc2ccc(Cl)cc2)nc(SCC(=O)c2ccccc2)n1 | -2.98 |  |
| CC1CCCN(CC(O)COc2ccc3c(c2)OCO3)C1 (centres undefined) | 1.9 |  |
| COc1ccc(C(=O)Nc2onc3c2CCCC3)cc1 |  | 0.601 µM (active) |
| O=C(NC1=NCCS1)c1ccc(Cl)s1 |  | 23.9 µM (active) |
| CCCCCn1c(=O)[nH]c2cc(C(=O)NCCCN3CCCCC3C)ccc2c1=O (centres undefined) | 2.1 |  |
| CCc1sc(C(=O)N2CCN(CC(=O)Nc3cccc(F)c3)CC2)cc1C |  | 13.5 µM (active) |
| Cc1ccc(C)c(-n2cc(CN3CCN(C(=O)c4ncn[nH]4)CC3)c(-c3ccccc3)n2)c1 | -4.47 |  |
| COc1ccccc1NC(=O)c1cc(Cl)nc2ccccc12 | -8.53 |  |
| O=C1C2C3C=CC(C4CC34)C2C(=O)N1/N=C/c1ccc(-c2ccccc2[N+](=O)[O-])o1 (centres undefined) |  | 10.7 µM (active) |
| O=C(Nc1ccccc1)O/N=C1\CCCCC1c1ccc([N+](=O)[O-])cc1[N+](=O)[O-] (centres undefined) | 4.78 |  |
| O=C(NC1CCN(S(=O)(=O)c2ccc(F)cc2)CC1)c1ccccc1 | 0.126 |  |
| COC(=O)C1CCN(C(=O)c2cc(=O)[nH]c3ccccc23)CC1 | -3.07 |  |
| c1ccc(-c2nnc(SCc3nc4ccccc4[nH]3)o2)cc1 | 1.85 |  |
| CSc1ccc(CCNC(=O)c2cnn(-c3ccccc3)c2-n2cccc2)cc1 | -14.2 |  |
| CCOc1ccc(OCC)c(NC(=O)c2cc(C)nc3c2c(C)nn3-c2cccc(Cl)c2C)c1 | 0.474 |  |
| CS(=O)(=O)N1CCN(c2cccc(Cl)n2)CC1 | -0.219 |  |
| Cc1cc(C)c(NC(=O)CSc2nc3nccnc3c(=O)n2CCc2c[nH]c3ccccc23)c(C)c1 | 1.53 |  |
| O=C(Nc1cccc(C(=O)NC2CC2)c1)c1ccc(F)c(S(=O)(=O)N2CCOCC2)c1 | 1.1 |  |
| CCc1c(C)nc2cc(-c3cccs3)[nH]n2c1=O |  | 16.9 µM (active) |
| N#Cc1ccc(-c2cccs2)nc1SCc1ccc(Br)cc1 | -2.78 |  |
| COc1ccc(C(=O)CSc2nccc(=O)[nH]2)cc1 | 0.943 |  |
| CN(C)CCN=c1cc(-c2ccccc2)oc2ccc(Cl)cc12 |  | 6.01 µM (active) |

— PubChem BioAssay AID588342 (National Center for Advancing Translational Sciences (NCATS), 2011)
